Reference: PubChem BioAssay AID651671 (Sanford-Burnham Center for Chemical Genomics, 2012)
The other results are listed elsewhere or left out. Unmarked numbers belong to inactive results. Activity calls are given as the source filed them.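 How the source made its calls: active means activation of at least 7% in one or more replicates; inactive means the rest.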

assay: alpha-DG glycosylation enhancers, retest, confirmation, single concentration, Pro5-aDG cells (AID 651671); conditions: IIH6 AlphaLISA, hits give high values, screened at 10 µM (by protocol), scaled to LARGE-overexpressing B10 cells as 100%;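 further: cells exposed to compound for two days before detection; 0% = DMSO-treated Pro5 cells and 100% = DMSO-treated B10-LARGE cells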

| Compound | activation |
| --- | --- |
| CCOc1ccc(OCC(=O)Nc2c3c(nn2C(C)(C)C)CS(=O)(=O)C3)cc1 | 0.637% |
| CN(Cc1ccccc1)CC(O)COc1ccc(CNCc2cc3ccccc3s2)cc1 (configuration not stated) | 0.15% |
| Cc1cc(C)c2[nH]c(=O)c(CN(Cc3ccccc3)C(=S)NCCCN(C)C)cc2c1 | 1.74% |
| CC(C)OC(=O)CN1C(=O)C(=O)c2ccccc21 | 8.05% (active) |
| O=C(c1ccc(N2CCCC2=O)cc1)N1CCN(c2ccc(C(F)(F)F)cc2[N+](=O)[O-])CC1 | 1.5% |
| CN1CCN(S(=O)(=O)c2cccc(C(=O)Nc3sccc3C#N)c2)CC1 | 42% (active) |
| CCCn1c(=N)n(CC(=O)c2ccc(Cl)c(Cl)c2)c2ccccc21 | 11% (active) |
| CCc1ccccc1S(=O)(=O)Cc1ccc(C(=O)NCCc2ccccc2)o1 | -0.875% |
| Cc1cccc(CN2CCC(CNC(=O)Nc3ccc(F)c(Cl)c3)CC2)c1 | 11% (active) |
| O=C(NC(c1ccc(-c2ccccc2)cc1)c1cnccn1)C1CCN(CCOc2ccc(Cl)cc2Cl)CC1 (configuration not stated) | 3.11% |
| COc1cc(CNCCN(C)C)ccc1OCc1c(F)cccc1Cl | 6.71% (active) |
| CC(C)C(=O)NCC(c1cccs1)S(=O)(=O)c1ccc(F)cc1 (configuration not stated) | 0.3% |
| COc1ccccc1N1CCN(C(=O)c2cc(-c3ccc(Br)cc3)on2)CC1 | -0.683% |
| CC(=O)Oc1cccc(N2C(=O)C3CC=C(Cl)CC3C2=O)c1 (configuration not stated) | 0.562% |
| Cc1ccc(NC(=O)CN(C)CC(=O)Nc2cccc(F)c2)cc1[N+](=O)[O-] | 1.48% |
| Cc1ccc(NC(=O)c2ccc(Oc3ncccn3)cc2)cc1 | -0.983% |
| CCn1cc(CN2CCC(C(=O)Nc3cccc(-c4cccc(Cl)c4)c3)CC2)c(C)n1 | 9.24% (active) |
| Nc1scc[n+]1Cc1cccc2cccnc12 | -0.533% |
| O=c1ccc2cc(S(=O)(=O)N3CCN(c4ccccc4)CC3)ccc2o1 | -0.742% |
| CN(C)CCCNC(=O)/C=C/c1ccc(OCc2c(F)cccc2Cl)cc1 | 8.53% (active) |
| CCOc1ccccc1Nc1nnc(SCC(=O)NCC2CCCO2)s1 (configuration not stated) | 0.625% |
| COc1cccc(C(=O)Nc2nnc(S(=O)(=O)N3CCCCC3)s2)c1 | -0.562% |
| CC(C)c1cc(Cn2c3ccccc3c(=O)n2C(C)Cn2cc(C3CC3)nn2)on1 (configuration not stated) | 0.475% |
| COc1ccccc1C1SCCN1C(=O)c1ccc([N+](=O)[O-])cc1 (configuration not stated) | -0.592% |
| COc1ccc(NC(=O)CSc2nnc(-c3ccccc3F)n2C2CC2)cc1S(N)(=O)=O | -0.758% |
| CCOC(=O)C1(CCOC)CCN(Cc2cc3ccccc3s2)CC1 | -0.438% |
| OC[C@@H]1CN(Cc2ccc(-c3ccccc3)cc2)C[C@H](n2cnc3c(NC4CCCC4)ncnc32)O1 | 4.21% |
